Values without a mark were called inactive. Inconclusive results are not listed. Entries that show only a call come without a potency. Activity calls are given as the source filed them. Calls come from the whole dose curve; as a rule, active = well fitted curve in the direction sought with a large enough effect; inconclusive = small, poorly fitted or top-dose-only effect, or another doubt; inactive = no such curve, though single readings can be large; an effect the other way counts as inactive or inconclusive.

In experiment [1] the test system is Zika virus NS2B-NS3 protease (linked construct). In words: Primary screen NINDS Rhodamine qHTS for Zika virus inhibitors (AID 1347160). Note: nearly all actives have a fitted effect of over 55% in size. The essentials: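 Aprotinin served as in-plate control. Conditions: 25 nM linked NS2B-NS3, pH 8.0 Tris buffer, titrated compounds, 15 min preincubation and 15 min reaction with 1.5 microM Rhod110 substrate at room temperature.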

Experiment [2] addresses Calcium and integrin-binding protein 1 (Homo sapiens) (UniProt Q99828). Put plainly: Primary qHTS for Identification of Calcium Integrin Binding Protein 1 (CIB1) Competitor (AID 1508620).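 Note: GST tagged CIB1 binding a fluorescein labelled alphaIIb integrin peptide tracer; top concentration of the series differs between compounds.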 In short, it runs like this: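 CIB1-GST (1 uM final) and compound incubated 15 min at room temperature before adding FITC-alphaIIb peptide tracer (100 nM final). Competition for binding read by fluorescence polarization (ex 480, em 540) after another 15 min at room temperature.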
(qHTS replaces the single test concentration by a dilution series.)

Experiment [3] concerns the target Glutathione peroxidase 1 (Homo sapiens) (UniProt P07203). In words: Primary qHTS Assay for Inhibitors of Recombinant Selenoprotein Glutathione Peroxidase 1 (GPX1) (AID 1845191). Note: nearly all actives have a fitted effect of over 65% in size. The essentials: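 NADPH consumption tracked by fluorescence at 340/450 nm between t=0 and t=15 min, room temperature. Final mix: 10 nM GPX1, 100 nM glutathione reductase, 1 mM GSH, 0.5 mM NADPH, 0.5 mM cumene hydroperoxide, 0.01% BSA; 30 min compound–enzyme preincubation.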

The target of experiment [4] is Phospholipid hydroperoxide glutathione peroxidase GPX4 (Homo sapiens) (UniProt P36969). In words: Primary qHTS Assay for Inhibitors of Recombinant Selenoprotein Glutathione Peroxidase 4 (GPX4) (AID 1845192). Note: nearly all actives have a fitted effect of over 65% in size. In short, it runs like this:
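NADPH consumption followed by fluorescence at 340/450 nm, t=0 and after 15 min at room temperature. Reaction started with cumene hydroperoxide (0.5 mM final) after 30 min compound–GPX4 preincubation; final 200 nM GPX4, 100 nM GR, 1 mM GSH, 0.5 mM NADPH.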

For experiment [5], the target named is Luciferin 4-monooxygenase (Photinus pyralis) (UniProt P08659). In words: Primary firefly luciferase (FLuc) qHTS assay for identification of artifact compounds. (AID 1845220). Note: nearly all actives have a fitted effect of over 60% in size. The conditions noted are these: outcome: dose series up to 54.1 µM unless noted. The essentials: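 FLuc 10 nM; luciferin 10 uM; ATP 10 uM; Tris-acetate pH 7.6, Mg-acetate 10 mM; 15 min RT preincubation; 5 min reaction; luminescence.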

A short description of experiment [6]: Primary fluorescence-based thiol-reactive (MSTI) qHTS assay for identification of artifact compounds. (AID 1845221).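 Note: thiol-reactive compounds lower the probe fluorescence signal; nearly all actives have a fitted effect of over 65% in size.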 In short, it runs like this:
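Thiol-reactive compounds detected by quenching of 4 uM MSTI fluorescence (525/598 nm) after 1 h room-temperature dark incubation in PBS pH 7.4, 2% DMSO. qHTS titration; percent inhibition Hill-fitted against Acetyl-MSTI/MSTI controls.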

In experiment [7] the test system is Nanoluciferase (engineered Oplophorus gracilirostris luciferase). Put plainly: Primary Nanoluciferase (NLuc) qHTS assay for identification of artifact compounds. (AID 1845222).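 Note: NLuc secreted into diluted conditioned medium of S16 cells.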 The essentials:
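NLuc from S16 cell medium (1:55) plus test compounds, 15 min, room temperature. Luminescence after Nano-Glo (1:100) addition, 5 min.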

Experiment [8] is described as follows: Primary redox qHTS assay for identification of artifact compounds. (AID 1845223). In short, it runs like this:
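Redox-cycling detection via DTT (250 uM final) oxidation coupled to Amplex Red (25 uM)/HRP (250 mU/mL) in HBSS. 15 min preincubation plus 30 min after DTT, room temperature. Ex/Em 525/598 nm; 4-parameter Hill fit against DMSO and 10 uM DA3003.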

Experiment [9] has as its system NIH3T3. In words: Cytotoxic Profiling of Annotated Libraries Using Quantitative High-Throughput Screening (AID 1296008). Note: potency is the fitted concentration of half-maximal effect; nearly all actives have a fitted effect of over 60% in size. The settings on record: Five cell lines viability, CellTiter-Glo ATP luminescence, 48-72 h; max response: hits give low values. The essentials:
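Cytotoxicity was measured as CellTiter-Glo ATP luminescence, read after 10 min at room temperature. Compound treatment of the cells lasted 48 or 72 hr at 37 degrees Celsius in a qHTS format.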
On the technique in general: In ATP-based viability assays light output follows the ATP content of the culture.

For experiment [10], the system named is C33A. Put plainly: Primary qHTS to identify gynecologic anti-cancer compounds using libraries of approved drugs and bioactive compounds (AID 1345084). Note: nearly all actives have a fitted effect of over 55% in size. The conditions noted are these: Gynecologic cancer cell panel viability, ATPlite luminescence, 48 h; series mostly up to 57.5 µM. The essentials:
(§1)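 Five-point cytotoxicity, 48 h drug exposure at 37 C, 5% CO2, on cells seeded 16 h beforehand. ATP content read by ATPlite luminescence.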

In experiment [11] the test system is CAOV3. The description is as above. The settings on record: Gynecologic cancer cell panel viability, ATPlite luminescence, 48 h; series mostly up to 57.5 µM. In short, it runs like this: as §1
Experiment [12] has as its system CASKI. The experiment is described as above. The conditions noted are these: Gynecologic cancer cell panel viability, ATPlite luminescence, 48 h; series mostly up to 57.5 µM. In short, it runs like this: as §1
The subject of experiment [13] is HeLa. The experiment is described as above. The settings on record: Gynecologic cancer cell panel viability, ATPlite luminescence, 48 h; series mostly up to 57.5 µM. In short, it runs like this: as §1
In experiment [14] the test system is JEG-3. Described as above. The conditions noted are these: Gynecologic cancer cell panel viability, ATPlite luminescence, 48 h; series mostly up to 57.5 µM. In short, it runs like this: as §1
In experiment [15] the test system is OV90. The experiment is described as above. The conditions noted are these: Gynecologic cancer cell panel viability, ATPlite luminescence, 48 h; series mostly up to 57.5 µM. In short, it runs like this: as §1
Experiment [16] deals with SKOV3. The description is as above. The settings on record: Gynecologic cancer cell panel viability, ATPlite luminescence, 48 h; series mostly up to 57.5 µM. In short, it runs like this:
as §1

Experiment [17] relates to Tov-21-G. Described as above. The conditions noted are these: Gynecologic cancer cell panel viability, ATPlite luminescence, 48 h; series mostly up to 57.5 µM. In short, it runs like this: as §1
Experiment [18] relates to CRL-7250. In words: qHTS assay to identify novel small-molecules to repurpose for Merkel cell carcinoma treatment (AID 1296009). Note: nearly all actives have a fitted effect of over 60% in size. The conditions noted are these: MCC and control cell lines, CellTiter-Glo viability, 72 h; series mostly up to 92 µM. In short, it runs like this:
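Cell viability measured by CellTiter-Glo following 72 hr compound treatment at 37 degree celsius, with NPC and MIPE libraries tested in 8- and 11-point concentration series.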

Phospholipid hydroperoxide glutathione peroxidase GPX4 (Homo sapiens), sequence (P36969 whole entry, looked up): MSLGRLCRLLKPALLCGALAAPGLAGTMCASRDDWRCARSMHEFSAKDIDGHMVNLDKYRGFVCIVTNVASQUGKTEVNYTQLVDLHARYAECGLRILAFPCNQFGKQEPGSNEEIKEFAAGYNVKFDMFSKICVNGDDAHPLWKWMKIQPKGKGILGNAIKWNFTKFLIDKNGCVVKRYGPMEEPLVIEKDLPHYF
Glutathione peroxidase 1 (Homo sapiens), sequence (P07203 whole entry, looked up): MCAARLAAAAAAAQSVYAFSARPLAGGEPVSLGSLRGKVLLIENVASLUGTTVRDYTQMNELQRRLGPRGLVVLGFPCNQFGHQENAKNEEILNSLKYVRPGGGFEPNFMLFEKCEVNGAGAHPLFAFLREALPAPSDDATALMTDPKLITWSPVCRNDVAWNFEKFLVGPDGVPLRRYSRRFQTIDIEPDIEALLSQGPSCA
Calcium and integrin-binding protein 1 (Homo sapiens), sequence (Q99828 whole entry, looked up): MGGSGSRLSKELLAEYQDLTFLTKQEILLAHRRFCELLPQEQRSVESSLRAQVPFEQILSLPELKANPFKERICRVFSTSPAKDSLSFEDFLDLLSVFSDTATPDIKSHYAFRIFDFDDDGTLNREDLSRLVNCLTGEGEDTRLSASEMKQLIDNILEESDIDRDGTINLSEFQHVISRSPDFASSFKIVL

As to `CC1=CC(=O)[C@@H](O)[C@]2(C)C3[C@@H](O)[C@@H]4OC(=O)[C@@H]([C@H]4C)[C@]3(C)C(=O)[C@H](O)[C@@H]12` (some centres not stated), the Potency result in experiment [1], in [2], in experiment [3], in experiment [4], in experiment [6] and in experiment [7] was “inactive” throughout. The Potency entry in experiment [8], in experiment [10], in experiment [11], in experiment [12], in experiment [13] and in experiment [14] was “inactive” each time. The Potency entry in experiment [15], in experiment [16] and in experiment [17] was “inactive” each time. Also, in experiment [5], the call was inactive. The Potency in experiment [9] is 2550 nM (active).

For the molecule `CC(C)S(=O)(=O)N[C@H]1CCOC[C@@H]1c1ccc(-c2ccc(C#N)s2)cc1`, in experiment [18], the Potency result was “inactive”.

Consider `COC(=O)c1ccccc1O[C@@H]1O[C@H](CO)[C@@H](O)[C@H](O)[C@H]1O[C@@H]1O[C@@H](C)[C@H](O)[C@@H](O)[C@H]1O`, for which the Potency entry in [18] is “inactive”.

`O=C(Nc1ccccc1C(=O)NC1CCCCNC1=O)c1cc2ccccc2s1` (configuration not stated): in experiment [18], the Potency result is “inactive”.

Consider `C/C=C(\C)C1C(C)=CC2CCC(OS(=O)(=O)O)C(C)C2C1/C=C/C=C/C(=O)O` (configuration not stated), for which the Potency entry in [18] is “inactive”.

In the case of `CC(CCO)CCC1C2(C)CCCC(C)(C)C2CC[C@@]1(C)O` (some centres not stated), in experiment [18], the Potency entry was “inactive”.

With `CC(=O)OC[C@]12[C@H](OC(C)=O)[C@H](OC(=O)c3ccccc3)[C@@H]3[C@@H](OC(C)=O)[C@]1(OC3(C)C)[C@H](C)C[C@H](OC(=O)c1ccccc1)[C@@H]2OC(=O)c1ccccc1`, in [18], the Potency result is “inactive”.

Take `O=S(=O)(Nc1cc(Cl)c(Oc2cnc3ccccc3c2)c(Cl)c1)c1ccc(Cl)cc1Cl`: the Potency result in [18] was “inactive”.

As for `CC1CCC2C(C)(C)C(O)CCC2(C)C12Cc1c(O)cc3c(c1O2)CN(C(CCCN=C(N)N)C(=O)O)C3=O` (configuration not stated), the Potency result in [18] was “inactive”.

In the case of `CC1CCC2(C(=O)OC3OC(CO)C(O)C(O)C3O)CCC3(C)C(=CCC4C5(C)CCC(O)C(C)(CO)C5CCC43C)C2C1(C)O` (configuration not stated), in experiment [18], the Potency entry was “inactive”.

Turning to `Nc1ncnc2c1ncn2CCNCCCCCO`, the Potency entry in experiment [18] was “inactive”.

These data come from PubChem BioAssay (NCATS).
